# A number with no mark means an inactive call. Records with an inconclusive call do not appear. The source made the active and inactive calls. Unless noted, the call rests on the fitted dose curve; in most records, active means well fitted curve in the direction sought with a large enough effect; inconclusive means small, poorly fitted or top-dose-only effect, or another doubt; inactive means no such curve, though single readings can be large; an effect the other way counts as inactive or inconclusive.
# Tested on: not listed separately
# Assay: MultiTox-Fluor Cytotoxicity Assay - LYMP1-001 - Dead Cells (AID 946); further: potency means the concentration at half of the fitted maximal effect
# Conditions: LYMP1-001 lymphoblastoid cells, dead-cell protease fluorescence; series mostly up to 92.2 µM; cytotoxicity (dead cells): at the top concentration
# Method in brief: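 Cytotoxicity as increased dead-cell protease fluorescence (bis-AAF-R110, 485/520 nm), read 60 min after MultiTox-Fluor reagent. Human lymphoblastoid line exposed 16 h; Hill-fitted AC50, with DMSO as 0% and 15 uM tetraoctylammonium bromide as 100%.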
SMILES,cytotoxicity (dead cells) [%],Potency
CCCC(C)(COC(N)=O)COC(=O)NC(C)C (stereo unspecified),-9.54,–
NCC(O)c1ccc(O)cc1 (stereo unspecified),12.6,–
Oc1cccc2cccnc12,–,39.8 µM (active)

# Tested on: not listed separately
# Assay: Cell Viability - LYMP1-002 - Assay at 16 hr (AID 948);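 further: 0% = DMSO alone and full effect = 92 µM tetraoctylammonium bromide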
# Conditions: LYMP1-002 lymphoblastoid cell viability; series mostly up to 92.2 µM; activity change, negative = cytotoxicity: at the top concentration
# Method in brief: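 Acute cytotoxicity is scored as a concentration-dependent fall in intracellular ATP in a human lymphoblastoid line (LYMP1-002) after 16 hr compound exposure at 37 C, measured by luciferase luminescence.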
row,SMILES,"activity change, negative = cytotoxicity [%]"
1,CCCC(C)(COC(N)=O)COC(=O)NC(C)C (stereo unspecified),-6.54
2,Clc1ccc(COC(Cn2ccnc2)c2ccc(Cl)cc2Cl)cc1 (stereo unspecified),-22.6
3,NCC(O)c1ccc(O)cc1 (stereo unspecified),-2.21

# Biological target: Pyruvate kinase PKM (Homo sapiens) (UniProt P14618)
# Assay: qHTS Assay for Activators of Human Muscle Pyruvate Kinase (AID 954; active means well fitted curve in the direction sought with a large enough effect, not every such curve was filed as active;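 further: 0% = uninhibited enzyme and -100% = no enzyme or full thiadiazolimine inhibition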)
# Conditions: purified human muscle pyruvate kinase, luciferase-coupled luminescence, 1 h; series mostly up to 57.5 µM; activity change, negative = inhibition: at the top concentration
# Method in brief: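 ATP production by PKM2 detected via luciferase luminescence after 1 h room-temperature reaction (0.1 nM enzyme, PEP at Km 0.5 mM, ADP 0.1 mM, pH 7.2 imidazole buffer). Inhibition scaled to no-enzyme control; activation referenced to 0.3 nM enzyme wells.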
# Sequence of Pyruvate kinase PKM (Homo sapiens) (P14618 whole entry, looked up): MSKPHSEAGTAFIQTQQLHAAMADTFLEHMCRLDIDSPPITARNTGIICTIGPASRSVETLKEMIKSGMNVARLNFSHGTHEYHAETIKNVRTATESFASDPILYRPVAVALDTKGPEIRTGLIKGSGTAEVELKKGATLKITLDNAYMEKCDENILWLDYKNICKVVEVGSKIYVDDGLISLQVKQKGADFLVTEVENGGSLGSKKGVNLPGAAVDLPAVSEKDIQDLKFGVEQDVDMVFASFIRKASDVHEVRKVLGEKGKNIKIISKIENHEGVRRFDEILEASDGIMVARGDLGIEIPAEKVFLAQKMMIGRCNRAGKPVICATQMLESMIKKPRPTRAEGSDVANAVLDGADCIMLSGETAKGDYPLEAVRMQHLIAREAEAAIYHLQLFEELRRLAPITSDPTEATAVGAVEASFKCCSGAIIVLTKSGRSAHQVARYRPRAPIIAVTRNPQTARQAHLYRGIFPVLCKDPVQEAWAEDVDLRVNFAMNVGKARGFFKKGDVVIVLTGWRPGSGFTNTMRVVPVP
SMILES,"activity change, negative = inhibition [%]",outcome
CN1C[C@H](CNC(=O)OCc2ccccc2)C[C@@H]2c3cccc4c3c(cn4C)C[C@H]21,-5.05,–
O=c1[nH]c2ccccc2n1C1CCN(CCCC(c2ccc(F)cc2)c2ccc(F)cc2)CC1,-7.41,–
CCCC(C)(COC(N)=O)COC(=O)NC(C)C (stereo unspecified),-7.7,–
Cc1ncc(CNC(=O)N(CCCl)N=O)c(N)n1,-6.81,–
N[C@@H]1C[C@H]1c1ccccc1,-18.3,–
O=c1[nH]c2ccccc2n1CCCN1CCC(n2c(=O)[nH]c3cc(Cl)ccc32)CC1,-12.6,–
Cc1ccc(S(=O)(=O)N[C@@H](CCCCN)C(=O)CCl)cc1,-20.2,–
Nc1ccncc1,-25.5,–
Cc1cccc(C)c1NC1=NCCCS1,-17.1,–
c1ccc(C2CC2)c(OCC2=NCCN2)c1,-10.9,–
COc1ccccc1N1CCNCC1,-11,–
CCCN1CCC[C@@H]2Cc3[nH]ncc3C[C@H]21,–,inactive
NN=C(N)N,–,inactive
CCCN1CCC[C@@H]2Cc3nc(N)ncc3C[C@H]21,-6.29,–
NCC(CC(=O)O)c1ccc(Cl)cc1 (stereo unspecified),5.75,–

# Tested on: not listed separately
# Assay: MultiTox-Fluor Cytotoxicity Assay - LYMP1-002 - Live Cells (AID 955);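 further: cells exposed to compound for 16 hours; on the % scale 0 is the no-effect control and ±100 the full control effect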
# Conditions: LYMP1-002 lymphoblastoid live-cell protease fluorescence viability; series mostly up to 46.1 µM; viability change, negative = cytotoxic: at the top concentration
# Method in brief: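 LYMP1-002 lymphoblastoid cells; 2500 cells/well; 16 hr compound exposure, 37 C; MultiTox-Fluor reagent 60 min RT; live-cell fluorescence Ex/Em=405/510; qHTS concentration-response, Hill-equation AC50; tetraoctylammonium bromide positive control.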
row,SMILES,"viability change, negative = cytotoxic [%]"
1,CCCC(C)(COC(N)=O)COC(=O)NC(C)C (stereo unspecified),-1.6
2,Clc1ccc(COC(Cn2ccnc2)c2ccc(Cl)cc2Cl)cc1 (stereo unspecified),-23.6
3,NCC(O)c1ccc(O)cc1 (stereo unspecified),-7.08
4,Oc1cccc2cccnc12,-29.6

# Biological target: Alpha-galactosidase (Coffea arabica) (UniProt Q42656)
# Assay: Counterscreen for Glucocerebrosidase Inhibitors: qHTS Assay for Coffee Bean alpha-Galactosidase at pH 4.5 (AID 957);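 further: plate controls were enzyme alone for no effect and no enzyme for full effect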
# Conditions: purified coffee bean alpha-galactosidase, fluorogenic substrate; series mostly up to 76.9 µM; activity change, negative = inhibition: at the top concentration
# Method in brief: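 Fluorogenic read-out: 4-methylumbelliferone at Ex 365/Em 440 nm after NaOH/glycine stop (pH 10). Enzyme 2 nM, 4-MU-alpha-galactoside 80 uM, citrate buffer pH 4.5, 20 min RT; normalized to no-enzyme and enzyme controls.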
# Sequence of Alpha-galactosidase (Coffea arabica) (Q42656 whole entry, looked up): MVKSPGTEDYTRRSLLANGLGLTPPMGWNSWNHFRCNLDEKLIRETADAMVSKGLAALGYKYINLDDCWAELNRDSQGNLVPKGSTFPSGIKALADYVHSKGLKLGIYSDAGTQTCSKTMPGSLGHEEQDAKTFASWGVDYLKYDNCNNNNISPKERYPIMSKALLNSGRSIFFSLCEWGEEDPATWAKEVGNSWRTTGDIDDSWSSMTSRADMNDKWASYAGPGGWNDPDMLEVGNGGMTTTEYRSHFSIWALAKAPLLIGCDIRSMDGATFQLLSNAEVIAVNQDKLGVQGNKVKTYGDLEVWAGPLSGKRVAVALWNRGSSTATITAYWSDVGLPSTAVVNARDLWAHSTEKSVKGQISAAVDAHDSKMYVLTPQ
SMILES,"activity change, negative = inhibition [%]",outcome
CN1C[C@H](CNC(=O)OCc2ccccc2)C[C@@H]2c3cccc4c3c(cn4C)C[C@H]21,-3.29,–
O=c1[nH]c2ccccc2n1C1CCN(CCCC(c2ccc(F)cc2)c2ccc(F)cc2)CC1,-11.5,–
CCCC(C)(COC(N)=O)COC(=O)NC(C)C (stereo unspecified),1.56,–
Cc1ncc(CNC(=O)N(CCCl)N=O)c(N)n1,-0.428,–
N[C@@H]1C[C@H]1c1ccccc1,0.0931,–
O=c1[nH]c2ccccc2n1CCCN1CCC(n2c(=O)[nH]c3cc(Cl)ccc32)CC1,0.058,–
COc1ccc(Cc2nccc3cc(OC)c(OC)cc23)cc1OC,-2.91,–
Cc1ccc(S(=O)(=O)N[C@@H](CCCCN)C(=O)CCl)cc1,0.587,–
Nc1ccncc1,-2.45,–
Cc1cccc(C)c1NC1=NCCCS1,3.62,–
c1ccc(C2CC2)c(OCC2=NCCN2)c1,-1.29,–
COc1ccccc1N1CCNCC1,-1.54,–
CCCN1CCC[C@@H]2Cc3[nH]ncc3C[C@H]21,–,inactive
NN=C(N)N,–,inactive
CCCN1CCC[C@@H]2Cc3nc(N)ncc3C[C@H]21,-0.496,–
NCC(CC(=O)O)c1ccc(Cl)cc1 (stereo unspecified),-1.12,–
O=c1c(O)c(-c2ccc(O)c(O)c2)oc2cc(O)cc(O)c12,0.726,–

# Tested on: not listed separately
# Assay: MultiTox-Fluor Cytotoxicity Assay - LYMP1-002 - Dead Cells (AID 960); further: nearly all actives have a fitted effect of over 60% in size; further: potency means the concentration at half of the fitted maximal effect
# Conditions: LYMP1-002 lymphoblastoid cells, dead-cell protease fluorescence; series mostly up to 46.1 µM; cytotoxicity (dead cells): at the top concentration
# Method in brief: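 Readout: fluorescence at 485/520 from cell-impermeant bis-AAF-R110 cleaved by proteases leaking from damaged cells. LYMP1-002 lymphoblastoid line, 16 hr compound treatment at 37 C, concentration-response in qHTS format; Hill-equation AC50 values.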
SMILES,cytotoxicity (dead cells) [%],Potency
CCCC(C)(COC(N)=O)COC(=O)NC(C)C (stereo unspecified),3.38,–
NCC(O)c1ccc(O)cc1 (stereo unspecified),15.5,–
Oc1cccc2cccnc12,–,15.8 µM (active)

# Tested on: not listed separately
# Assay: MultiTox-Fluor Cytotoxicity Assay - LYMP1-003 - Dead Cells (AID 961); further: nearly all actives have a fitted effect of over 70% in size; further: potency means the concentration at half of the fitted maximal effect
# Conditions: LYMP1-003 lymphoblastoid cells, dead-cell protease fluorescence; series mostly up to 92.2 µM; cytotoxicity (dead cells): at the top concentration
# Method in brief: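 Dead-cell protease release, detected as bis-AAF-R110 fluorescence at 485/520 nm, was measured in LYMP1-003 cells after 16 h compound treatment at 37 C. AC50 values came from Hill-modeled qHTS curves normalized to DMSO (0%) and 15 uM tetraoctylammonium bromide (100%).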
SMILES,cytotoxicity (dead cells) [%],Potency
CCCC(C)(COC(N)=O)COC(=O)NC(C)C (stereo unspecified),-14.4,–
Clc1ccc(COC(Cn2ccnc2)c2ccc(Cl)cc2Cl)cc1 (stereo unspecified),–,63.1 µM (active)
NCC(O)c1ccc(O)cc1 (stereo unspecified),-5.57,–

# Tested on: not listed separately
# Assay: MultiTox-Fluor Cytotoxicity Assay - LYMP1-003 - Live Cells (AID 962);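 further: cells exposed to compound for 16 hours at 37 °C; 0% = DMSO only and full loss = 92 µM tetraoctylammonium bromide; cytotoxic hits lower the live-cell protease signal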
# Conditions: LYMP1-003 lymphoblastoid cells, MultiTox-Fluor live-cell protease fluorescence; series mostly up to 92.2 µM; activity change, negative = fewer live cells: at the top concentration
# Method in brief: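 Readout: live-cell fluorescence (Ex/Em=405/510) from GF-AFC cleavage after 60 min MultiTox-Fluor reagent at room temperature. Lymphoblastoid LYMP1-003 cells, 16 hr compound treatment, 37 C. Concentration-response fitted to standard Hill equation for AC50.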
row,SMILES,"activity change, negative = fewer live cells [%]"
1,CCCC(C)(COC(N)=O)COC(=O)NC(C)C (stereo unspecified),-0.699
2,Clc1ccc(COC(Cn2ccnc2)c2ccc(Cl)cc2Cl)cc1 (stereo unspecified),-18.7
3,NCC(O)c1ccc(O)cc1 (stereo unspecified),-3.84

# Reference: PubChem BioAssay (NCATS)
